Test results as given in PubChem BioAssay (EPA / NIEHS).
Activity calls are given as the source filed them. How the source made its calls: active means hit-call score of the fitted dose curve at least 0.9, where 1 is the maximum; inactive means score below 0.9.

Columns and labels:
[1] = read-out: Transforming growth factor beta 1 (TGFb1), TGFB1 (gene 7040); experiment: BSK_KF3CT_TGFb1: BioMAP Diversity Plus: KF3CT Assay for Transforming growth factor beta 1 (TGFb1) Biomarker Activity (AID 2283072); conditions: primary human keratinocytes with fibroblasts; actives raise or lower the signal
Outline: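 Human keratinocyte plus foreskin fibroblast primary co-culture, dosed with chemical for 24 h. TGF-b1 quantified by ELISA. Activity fitted bidirectionally against DMSO negative control as baseline.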

[2] = read-out: C-C motif chemokine 2 (Homo sapiens) (UniProt P13500); experiment: BSK_KF3CT_MCP1: BioMAP Diversity Plus: KF3CT Assay for Monocyte Chemoattractant Protein 1 (MCP1/CCL2) Biomarker Activity (AID 2283073); conditions: primary human keratinocytes with fibroblasts; actives raise or lower the signal
Outline: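 Biomarker MCP-1 is measured by ELISA in primary human keratinocytes co-cultured with foreskin fibroblasts, 24 h after chemical treatment; DMSO serves as the negative control and activity baseline.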

[3] = read-out: Matrix Metallopeptidase 9 (MMP9), MMP9 (gene 4318); experiment: BSK_KF3CT_MMP9: BioMAP Diversity Plus: KF3CT Assay for Matrix Metallopeptidase 9 (MMP9) Biomarker Activity (AID 2283074); conditions: primary human keratinocytes with fibroblasts; actives raise or lower the signal;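 on AC50: MMP9 protein level quantified by ELISA in the co-culture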
Outline: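 Keratinocyte plus foreskin fibroblast human primary skin co-culture was dosed with chemical and MMP-9 was quantified by ELISA 24 h later. Bidirectional curve fitting used DMSO as negative control and activity baseline.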

CD40, CD40 (gene 958) = experiment: BSK_LPS_CD40: BioMAP Diversity Plus: LPS Assay for CD40 Biomarker Activity (AID 2283076); conditions: primary human HUVEC with PBMC; actives raise or lower the signal
Outline: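 Using a multiplexed primary human co-culture (umbilical vein endothelium plus PBMC), CD40 was read by ELISA 24 h after dosing, with cytotoxicity tracked by sulforhodamine B staining of parallel cultures and activity fitted bidirectionally versus DMSO.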

[4] = read-out: E-selectin (Homo sapiens) (UniProt P16581); experiment: BSK_LPS_Eselectin: BioMAP Diversity Plus: LPS Assay for Eselectin Biomarker Activity (AID 2283077); conditions: primary human HUVEC with PBMC; actives raise or lower the signal
Outline: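 Dose chemical onto LPS-driven HUVEC/PBMC co-culture; after 24 h, run ELISA for E-selectin; fit up- and down-going responses relative to DMSO control.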

[5] = read-out: Interleukin-8 (IL8), CXCL8 (gene 3576); experiment: BSK_LPS_IL8: BioMAP Diversity Plus: LPS Assay for Interleukin-8 (IL8) Biomarker Activity (AID 2283078); conditions: primary human HUVEC with PBMC; actives raise or lower the signal
Outline: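 In this LPS system, chemical-treated human umbilical vein endothelium/PBMC co-cultures were harvested at 24 h for IL-8 ELISA.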

[6] = read-out: Interleukin-1 alpha (IL1a), IL1A (gene 3552); experiment: BSK_LPS_IL1a: BioMAP Diversity Plus: LPS Assay for Interleukin-1 alpha (IL1a) Biomarker Activity (AID 2283080); conditions: primary human HUVEC with PBMC; actives raise or lower the signal
Outline: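 Primary human HUVEC and PBMC co-culture stimulated with LPS is dosed and harvested at 24 h. Both increases and decreases in ELISA-measured IL-1a are scored relative to DMSO.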

[7] = read-out: urokinase plasminogen activator (uPA), PLAU (gene 5328); experiment: BSK_KF3CT_uPA: BioMAP Diversity Plus: KF3CT Assay for urokinase plasminogen activator (uPA) Biomarker Activity (AID 2283075); conditions: primary human keratinocytes with fibroblasts; actives raise or lower the signal
Outline: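 Human keratinocyte plus foreskin fibroblast primary co-culture exposed to chemical for 24 h. uPA levels were quantified by ELISA, and activity was fitted bidirectionally against a DMSO negative-control baseline.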

[8] = BSK_LPS_SRB: Viability Assessment in the BioMAP Diversity Plus: LPS Assay (AID 2283079); conditions: primary human HUVEC with PBMC;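 further: total protein by sulforhodamine B absorbance as a cytotoxicity measure; measured one day after compound addition; fitted in both directions against DMSO so loss or gain of signal counts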
Outline: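 Cytotoxicity endpoint in human endothelial–PBMC co-culture: 24 h exposure, then SRB (0.1%) staining, 560 nm read.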

Measured: AC50

E-selectin (Homo sapiens), sequence (P16581 whole entry, looked up): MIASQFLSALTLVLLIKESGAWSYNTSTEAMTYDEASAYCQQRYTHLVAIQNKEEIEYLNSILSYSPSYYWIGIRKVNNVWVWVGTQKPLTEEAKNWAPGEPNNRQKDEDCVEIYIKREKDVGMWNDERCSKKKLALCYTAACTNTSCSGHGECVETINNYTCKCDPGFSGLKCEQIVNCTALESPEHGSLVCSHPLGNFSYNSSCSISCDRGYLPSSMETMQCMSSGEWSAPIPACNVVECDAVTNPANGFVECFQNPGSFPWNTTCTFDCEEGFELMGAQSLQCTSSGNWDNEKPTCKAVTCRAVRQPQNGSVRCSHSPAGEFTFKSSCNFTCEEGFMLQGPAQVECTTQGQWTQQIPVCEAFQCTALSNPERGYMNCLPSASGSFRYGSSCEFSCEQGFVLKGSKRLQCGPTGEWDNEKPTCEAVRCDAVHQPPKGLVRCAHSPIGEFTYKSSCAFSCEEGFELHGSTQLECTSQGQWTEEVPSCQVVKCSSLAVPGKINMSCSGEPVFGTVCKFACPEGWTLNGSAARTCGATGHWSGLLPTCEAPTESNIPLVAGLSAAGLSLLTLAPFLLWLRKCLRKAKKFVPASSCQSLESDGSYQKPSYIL

COc1cc(OC)nc(NC(=O)NS(=O)(=O)c2cc(NC=O)ccc2C(=O)N(C)C)n1
not listed: [7] | [8]
inactive: all other assays above

[2H]C1([2H])[n+]2ccccc2-c2cccc[n+]2C1([2H])[2H]
active: [3] 13.3 µM | [7] 28.9 µM
not listed: [2] | [8]
inactive: all other assays above

COC(=O)c1ccccc1CS(=O)(=O)NC(=O)Nc1nc(OC)cc(OC)n1
not listed: [7] | [8]
inactive: all other assays above

CCOc1nc(NC)nc(NC(=O)NS(=O)(=O)c2ccccc2C(=O)OC)n1
active: [3] 30.4 µM
not listed: [7] | [8]
inactive: all other assays above

CCc1ccc(C(=O)NN(C(=O)c2cc(C)cc(C)c2)C(C)(C)C)cc1
not listed: [7] | [8]
inactive: all other assays above

COP(=S)(OC)Oc1ccc([N+](=O)[O-])cc1
active: CD40, CD40 (gene 958) 20 µM
not listed: [7] | [8]
inactive: all other assays above

CCCN(CCOc1c(Cl)cc(Cl)cc1Cl)C(=O)n1ccnc1
active: CD40, CD40 (gene 958) 20 µM
not listed: [7] | [8]
inactive: all other assays above

CCCN(CCC)c1c([N+](=O)[O-])cc(C(F)(F)F)cc1[N+](=O)[O-]
active: CD40, CD40 (gene 958) 20.4 µM | [4] 15.2 µM
not listed: [7] | [8]
inactive: all other assays above

COP(=O)(OC)OC=C(Cl)Cl
active: CD40, CD40 (gene 958) 27.3 µM
not listed: [7] | [8]
inactive: all other assays above

O=C(NC(=O)c1c(F)cccc1F)Nc1ccc(OC(F)(F)C(F)OC(F)(F)F)c(Cl)c1 (stereo not drawn)
not listed: [7] | [8]
inactive: all other assays above

CCOC1Oc2ccc(OS(C)(=O)=O)cc2C1(C)C (stereo not drawn)
not listed: [7] | [8]
inactive: all other assays above

C#CCN1C(=O)COc2cc(F)c(N3C(=O)C4=C(CCCC4)C3=O)cc21
not listed: [7] | [8]
inactive: all other assays above

Oc1ccc(Cl)cc1Cc1ccccc1
active: CD40, CD40 (gene 958) 21.1 µM [middle of 7 runs] | [4] 31.3 µM [middle of 6 runs] | [5] 35.3 µM [middle of 7 runs] | [8] 29.3 µM [middle of 7 runs] | [6] 31.8 µM [middle of 6 runs]

COc1nn(CSP(=S)(OC)OC)c(=O)s1
active: [4] 4.79 µM
not listed: [7] | [8]
inactive: all other assays above

CNC(=O)CSP(=S)(OC)OC
not listed: [7] | [8]
inactive: all other assays above
